Results published in PubChem BioAssay (EPA / NIEHS).
Activity calls are given as the source filed them. The calls were made as follows: active = hit-call score of the fitted dose curve at least 0.9, where 1 is the maximum; inactive = score below 0.9.

Assays:
[1] = read-out: Tissue Factor, F3 (gene 2152); test: BSK_CASM3C_TissueFactor: BioMAP Diversity Plus: CASM3C Assay for Tissue Factor Biomarker Activity (AID 2283052); conditions: primary human coronary artery smooth muscle cells; actives raise or lower the signal;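 also: cell surface tissue factor protein level read by ELISA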
[2] = read-out: Interferon-gamma inducible Protein 10 (IP10), CXCL10 (gene 3627); test: BSK_hDFCGF_IP10: BioMAP Diversity Plus: hDFCGF Assay for Interferon-gamma inducible Protein 10 (IP10) Biomarker Activity (AID 2283053); conditions: primary human foreskin fibroblasts; actives raise or lower the signal
In short: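 IP-10 levels, quantified by ELISA, are taken from human foreskin fibroblast cultures 24 h after chemical treatment, with DMSO serving as negative control and baseline for bidirectional analysis.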

[3] = read-out: Urokinase-type plasminogen activator receptor (uPAR), PLAUR (gene 5329); test: BSK_CASM3C_uPAR: BioMAP Diversity Plus: CASM3C Assay for Urokinase-type plasminogen activator receptor (uPAR) Biomarker Activity (AID 2283054); conditions: primary human coronary artery smooth muscle cells; actives raise or lower the signal;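 also: cell-surface uPAR protein level quantified by ELISA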
[4] = read-out: Vascular cell adhesion molecule 1 (VCAM1), VCAM1 (gene 7412); test: BSK_CASM3C_VCAM1: BioMAP Diversity Plus: CASM3C Assay for Vascular cell adhesion molecule 1 (VCAM1) Biomarker Activity (AID 2283055); conditions: primary human coronary artery smooth muscle cells; actives raise or lower the signal;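 also: VCAM-1 protein level quantified by ELISA on the cells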
[5] = read-out: Collagen III, COL3A1 (gene 1281); test: BSK_hDFCGF_CollagenIII: BioMAP Diversity Plus: hDFCGF Assay for Collagen III Biomarker Activity (AID 2283056); conditions: primary human foreskin fibroblasts; actives raise or lower the signal
In short: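 hDFCGF primary human dermal fibroblasts; 24 h chemical exposure; collagen III by ELISA; bidirectional curve fit vs DMSO baseline (gain or loss of signal).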

[6] = read-out: Interleukin-8 (IL8), CXCL8 (gene 3576); test: BSK_hDFCGF_IL8: BioMAP Diversity Plus: hDFCGF Assay for Interleukin-8 (IL8) Biomarker Activity (AID 2283058); conditions: primary human foreskin fibroblasts; actives raise or lower the signal
In short: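 ELISA read-out of IL-8 from primary human foreskin fibroblast cultures taken 24 h after dosing; values are bidirectional fits relative to DMSO vehicle.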

[7] = BSK_hDFCGF_Proliferation: Cell Proliferation Assessment in the BioMAP Diversity Plus: hDFCGF Assay (AID 2283059); conditions: primary human foreskin fibroblasts;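 also: curves fitted for both rise and fall of signal versus DMSO baseline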
In short: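 This proliferation readout used SRB total-protein staining of human foreskin fibroblasts […], normalized to DMSO with bidirectional curve fitting.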

[8] = BSK_hDFCGF_SRB: Viability Assessment in the BioMAP Diversity Plus: hDFCGF Assay (AID 2283061); conditions: primary human foreskin fibroblasts;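 also: cells exposed to compound for 24 h before the read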
In short: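 Primary human foreskin fibroblasts; 24 h post-dose; fixed 10% TCA, stained 0.1% SRB, A560 read; total protein as overt cytotoxicity measure; curves fit bidirectionally vs DMSO control.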

[9] = read-out: TIMP metallopeptidase inhibitor 1 (TIMP1), TIMP1 (gene 7076); test: BSK_hDFCGF_TIMP1: BioMAP Diversity Plus: hDFCGF Assay for TIMP metallopeptidase inhibitor 1 (TIMP1) Biomarker Activity (AID 2283062); conditions: primary human foreskin fibroblasts; actives raise or lower the signal
In short: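 ELISA readout of TIMP-1 from human dermal foreskin fibroblast cultures 24 h post-dosing. Curves were fitted in both directions against DMSO baseline, with SRB total-protein staining in parallel cultures as a cytotoxicity check.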

[10] = read-out: Monokine induced gamma interferon (MIG), CXCL9 (gene 4283); test: BSK_hDFCGF_MIG: BioMAP Diversity Plus: hDFCGF Assay for Monokine induced gamma interferon (MIG) Biomarker Activity (AID 2283063); conditions: primary human foreskin fibroblasts; actives raise or lower the signal
In short: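 Fibroblasts (human foreskin, primary) dosed, 24 h, MIG by ELISA; fit bidirectional vs DMSO.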

[11] = read-out: Matrix Metallopeptidase 1 (MMP1), MMP1 (gene 4312); test: BSK_hDFCGF_MMP1: BioMAP Diversity Plus: hDFCGF Assay for Matrix Metallopeptidase 1 (MMP1) Biomarker Activity (AID 2283064); conditions: primary human foreskin fibroblasts; actives raise or lower the signal
In short: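 Primary human foreskin fibroblasts exposed to chemicals for 24 h; MMP1 measured by ELISA. Cytotoxicity tracked by SRB staining in parallel cultures; bidirectional fit relative to DMSO.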

[12] = read-out: Vascular cell adhesion molecule 1 (VCAM1), VCAM1 (gene 7412); test: BSK_hDFCGF_VCAM1: BioMAP Diversity Plus: hDFCGF Assay for Vascular cell adhesion molecule 1 (VCAM1) Biomarker Activity (AID 2283065); conditions: primary human foreskin fibroblasts; actives raise or lower the signal;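 as to AC50: VCAM-1 protein level quantified by ELISA after 24 h chemical exposure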
In short: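 ELISA read-out of VCAM-1 on human skin fibroblasts, 24 h post-dose; gain or loss of signal fitted bidirectionally against DMSO baseline.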

[13] = read-out: Plasminogen activator inhibitor-1 (PAI1), SERPINE1 (gene 5054); test: BSK_hDFCGF_PAI1: BioMAP Diversity Plus: hDFCGF Assay for Plasminogen activator inhibitor-1 (PAI1) Biomarker Activity (AID 2283066); conditions: primary human foreskin fibroblasts; actives raise or lower the signal
In short: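 PAI-1 levels, determined by ELISA, served as the endpoint in human foreskin fibroblast cultures exposed to compound for 24 h, with DMSO as baseline.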

[14] = read-out: Intercellular Adhesion Molecule 1 (ICAM1), ICAM1 (gene 3383); test: BSK_KF3CT_ICAM1: BioMAP Diversity Plus: KF3CT Assay for Intercellular Adhesion Molecule 1 (ICAM1) Biomarker Activity (AID 2283067); conditions: primary human keratinocytes with fibroblasts; actives raise or lower the signal
In short: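 ELISA readout of ICAM-1; KF3CT human skin co-culture (keratinocytes + foreskin fibroblasts), 24 h post-dose; gain/loss fit vs DMSO baseline.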

[15] = read-out: Interferon-gamma inducible Protein 10 (IP10), CXCL10 (gene 3627); test: BSK_KF3CT_IP10: BioMAP Diversity Plus: KF3CT Assay for Interferon-gamma inducible Protein 10 (IP10) Biomarker Activity (AID 2283068); conditions: primary human keratinocytes with fibroblasts; actives raise or lower the signal
In short: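 Signal is secreted/surface IP-10 by ELISA in a human primary skin co-culture of keratinocytes and foreskin fibroblasts, taken 24 h post-dosing; DMSO served as negative control.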

[16] = BSK_KF3CT_SRB: Viability Assessment in the BioMAP Diversity Plus: KF3CT Assay (AID 2283069); conditions: primary human keratinocytes with fibroblasts;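 also: total protein by sulforhodamine B staining as a cytotoxicity measure; read 24 h after compound addition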
In short: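 Human keratinocyte and foreskin fibroblast co-culture exposed to chemical for 24 h. Total protein measured in parallel cultures by 0.1% sulforhodamine B staining after 10% TCA fixation, read at 560 nm; bidirectional fit relative to DMSO.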

[17] = read-out: Interleukin-1 alpha (IL1a), IL1A (gene 3552); test: BSK_KF3CT_IL1a: BioMAP Diversity Plus: KF3CT Assay for Interleukin-1 alpha (IL1a) Biomarker Activity (AID 2283070); conditions: primary human keratinocytes with fibroblasts; actives raise or lower the signal
In short: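 Primary human keratinocyte plus foreskin fibroblast co-culture, dosed and measured at 24 h in 96-well plates. IL-1a level quantified by ELISA; bidirectional fit relative to DMSO.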

[18] = read-out: TIMP metallopeptidase inhibitor 2 (TIMP2), TIMP2 (gene 7077); test: BSK_KF3CT_TIMP2: BioMAP Diversity Plus: KF3CT Assay for TIMP metallopeptidase inhibitor 2 (TIMP2) Biomarker Activity (AID 2283071); conditions: primary human keratinocytes with fibroblasts; actives raise or lower the signal
In short: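 Keratinocyte–fibroblast co-culture, 24 h exposure; TIMP-2 ELISA, DMSO-normalised bidirectional fit. Parallel SRB (0.1%, TCA-fixed, 560 nm) total-protein staining gauges cytotoxicity.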

[19] = read-out: Epidermal growth factor receptor (EGFR), EGFR (gene 1956); test: BSK_hDFCGF_EGFR: BioMAP Diversity Plus: hDFCGF Assay for Epidermal growth factor receptor (EGFR) Biomarker Activity (AID 2283057); conditions: primary human foreskin fibroblasts; actives raise or lower the signal
In short: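 Measured by ELISA: EGFR levels on primary human foreskin fibroblasts 24 h after chemical treatment, analysed relative to DMSO with bidirectional fitting.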

Measured: AC50

COC(=O)c1c(Cl)nn(C)c1S(=O)(=O)NC(=O)Nc1nc(OC)cc(OC)n1
active: [15] 20 µM
not listed: [19]
inactive: all other assays above

N[C@@H](Cc1cc(I)c(Oc2ccc(O)c(I)c2)c(I)c1)C(=O)O
active: [7] 8.65 µM | [12] 6.76 µM
not listed: [19]
inactive: all other assays above

CCCOC(=O)c1ccc(C(=O)OCCC)nc1
not listed: [9] | [19]
inactive: all other assays above

CCOC(=O)COc1cc(-n2ncc(C(F)(F)F)c(C)c2=O)c(F)cc1Cl
not listed: [19]
inactive: all other assays above

CCSC(=O)N(CC(C)C)CC(C)C
not listed: [9] | [19]
inactive: all other assays above

CCOC(=O)C(C)Oc1ccc(Oc2cnc3cc(Cl)ccc3n2)cc1 (configuration not stated)
active: [7] 30.6 µM
not listed: [4] | [9]
inactive: all other assays above

CC(=O)S[C@@H]1CC2=CC(=O)CC[C@]2(C)[C@H]2CC[C@@]3(C)[C@@H](CC[C@@]34CCC(=O)O4)[C@H]12
active: [2] 29.9 µM | [4] 16.8 µM | [6] 30.6 µM | [7] 20 µM | [8] 26.7 µM | [10] 31.2 µM | [11] 31.3 µM | [13] 10.3 µM | [15] 33.4 µM | [17] 30.7 µM
inactive: [1] | [3] | [5] | [12] | [14] | [16] | [18]
